Laboratory results as given in the supplement of paper PMC9262897, “Low-cost anti-mycobacterial drug discovery using engineered E. coli” (Nature Communications, 2022).
Structures can show the parent of a compound that is named as a salt. ± gives the standard deviation of the averaged measurements.

How the values were obtained:
Experiment in all cases: growth (OD600 after 10 h); higher = more growth (less inhibition)
[1] = system: E. coli TESEC Alr+ wild-type control; settings: compound 0.1 mM; raw OD600 reference: median of DMSO wells 0.241, cell-free background 0.041
Description: (§1)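 TESEC Mtb Alr E. coli, or the Alr+ wild-type control, in 384-well plates with Prestwick library compounds at 0.1 mM and 1% DMSO, across arabinose induction levels of 1E3 to 1E7 nM. Growth is read as OD600 after 10 h at 37 °C in triplicate biological replicates.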

E. coli TESEC Mtb Alr [2] = settings: compound 0.1 mM
Description: as §1

E. coli TESEC Mtb Asd = settings: compound 0.1 mM
Description: (§2)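 TESEC E. coli strains in which the native enzyme is deleted and replaced by arabinose-inducible Mtb Asd, DapB, CysH or TrpD, each grown in its selective medium. Strains were screened against the Prestwick library at 0.1 mM and 1% DMSO in 384-well format at low and high arabinose induction. Growth is read as OD600 after 10 h in triplicate.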

E. coli TESEC Mtb DapB = settings: compound 0.1 mM
Description: as §2

[3] = system: E. coli TESEC Alr+ wild-type control; settings: compound 0.1 mM; raw OD600 reference: median of DMSO wells 0.49, cell-free background 0.052
Description: (§3)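 TESEC Mtb Alr E. coli (ΔaraC ΔtolC ΔentC Δalr ΔdadX, arabinose-inducible Mtb Alr) or the Alr+ wild-type control strain, grown in defined M9-fructose medium without D-alanine in 96-well plates with Prestwick library compounds at 0.1 mM and 1% DMSO. Low Alr induction is 0.1 µM arabinose and high induction is 10 mM arabinose.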

E. coli TESEC Mtb Alr [4] = settings: compound 0.1 mM; remark: listed apart in the source
Description: as §3

[5] = arabinose 1000 nM, raw OD600 reference: median of DMSO wells 0.294, cell-free background 0.041
[6] = arabinose 10000 nM, raw OD600 reference: median of DMSO wells 0.264, cell-free background 0.041
[7] = arabinose 100000 nM, raw OD600 reference: median of DMSO wells 0.201, cell-free background 0.041
[8] = arabinose 1000000 nM, raw OD600 reference: median of DMSO wells 0.193, cell-free background 0.041
[9] = arabinose 10000000 nM, raw OD600 reference: median of DMSO wells 0.146, cell-free background 0.041
[10] = arabinose induction (level): High, raw OD600 reference: median of DMSO wells 0.331, cell-free background 0.041
[11] = arabinose induction (level): Low, raw OD600 reference: median of DMSO wells 0.417, cell-free background 0.041
[12] = arabinose induction (level): High, raw OD600 reference: median of DMSO wells […], cell-free background 0.041
[13] = arabinose induction (level): Low, raw OD600 reference: median of DMSO wells 0.227, cell-free background 0.041
[14] = arabinose 100 nM, raw OD600 reference: median of DMSO wells 0.413, cell-free background 0.052
[15] = arabinose 10000000 nM, raw OD600 reference: median of DMSO wells […], cell-free background 0.052

| SMILES | growth [1] | growth (E. coli TESEC Mtb Alr [2]; [5]) | growth (E. coli TESEC Mtb Alr [2]; [6]) | growth (E. coli TESEC Mtb Alr [2]; [7]) | growth (E. coli TESEC Mtb Alr [2]; [8]) | growth (E. coli TESEC Mtb Alr [2]; [9]) | growth (E. coli TESEC Mtb Asd; [10]) | growth (E. coli TESEC Mtb Asd; [11]) | growth (E. coli TESEC Mtb DapB; [12]) | growth (E. coli TESEC Mtb DapB; [13]) | growth [3] | growth (E. coli TESEC Mtb Alr [4]; [14]) | growth (E. coli TESEC Mtb Alr [4]; [15]) |
| --- | --- | --- | --- | --- | --- | --- | --- | --- | --- | --- | --- | --- | --- |
| Cc1cc2c(cc1S(N)(=O)=O)S(=O)(=O)CCC2 [Meticrane] | 0.252 ± 0.0068 | 0.292 ± 0.011 | 0.259 ± 0.012 | 0.234 ± 0.034 | 0.172 ± 0.013 | 0.142 ± 0.0066 | 0.389 ± 0.044 | 0.425 ± 0.049 | 0.186 ± 0.0019 | 0.281 ± 0.079 | 0.423 ± 0.008 | 0.408 ± 0.0074 | 0.254 ± 0.17 |
| COc1cc(C)c(/C=C/C(C)=C/C=C/C(C)=C/C(=O)O)c(C)c1C [Acitretin] | 0.227 ± 0.0077 | 0.276 ± 0.0084 | 0.127 ± 0.0023 | 0.228 ± 0.03 | 0.06247 ± 0.00031 | 0.162 ± 0.0072 | 0.137 ± 0.015 | 0.145 ± 0.0072 | 0.153 ± 0.0019 | 0.1772 ± 0.00061 | 0.34 ± 0.0082 | 0.369 ± 0.0094 | 0.199 ± 0.02 |
| CC(=O)Oc1ccccc1C(=O)Oc1ccccc1C(=O)O [Acetylsalicylsalicylic acid] | 0.253 ± 0.0046 | 0.275 ± 0.0063 | 0.266 ± 0.016 | 0.203 ± 0.011 | 0.181 ± 0.0064 | 0.142 ± 0.0078 | 0.325 ± 0.1 | 0.421 ± 0.069 | 0.19 ± 0.014 | 0.209 ± 0.0043 | 0.449 ± 0.04 | 0.4179 ± 0.0027 | 0.352 ± 0.023 |
| COc1cc(C(=O)NS(=O)(=O)c2ccccc2C)ccc1Cc1cn(C)c2ccc(NC(=O)OC3CCCC3)cc12 [Zafirlukast] | 0.125 ± 0.0034 | 0.0976 ± 0.0046 | 0.0651 ± 0.0044 | 0.164 ± 0.0027 | 0.128 ± 0.0091 | 0.168 ± 0.0084 | 0.193 ± 0.022 | 0.12 ± 0.047 | 0.179 ± 0.018 | 0.213 ± 0.033 | 0.189 ± 0.01 | 0.257 ± 0.018 | 0.215 ± 0.024 |
| CCc1cc(Cl)c(OC)c(C(=O)NC[C@@H]2CCCN2CC)c1O [S(-)Eticlopride hydrochloride] | 0.191 ± 0.013 | 0.242 ± 0.024 | 0.271 ± 0.0095 | 0.17 ± 0.0077 | 0.122 ± 0.0019 | 0.163 ± 0.0043 | 0.189 ± 0.015 | 0.356 ± 0.07 | 0.181 ± 0.011 | 0.259 ± 0.0028 | 0.567 ± 0.012 | 0.399 ± 0.0083 | 0.272 ± 0.021 |
| OCCN1C[C@H](O)[C@@H](O)[C@H](O)[C@H]1CO [Miglitol] | 0.243 ± 0.0029 | 0.285 ± 0.0045 | 0.26 ± 0.0085 | 0.204 ± 0.02 | 0.184 ± 0.0057 | 0.145 ± 0.0034 | 0.358 ± 0.084 | 0.42 ± 0.084 | 0.207 ± 0.031 | 0.223 ± 0.029 | 0.583 ± 0.098 | 0.406 ± 0.011 | 0.324 ± 0.051 |
| CCc1cccc(CC)c1NC(=O)CN(CC(=O)O)CC(=O)O [Etifenin] | 0.2457 ± 0.00078 | 0.295 ± 0.011 | 0.276 ± 0.0042 | 0.231 ± 0.012 | 0.192 ± 0.011 | 0.146 ± 0.0052 | 0.29 ± 0.033 | 0.375 ± 0.09 | 0.179 ± 0.015 | 0.196 ± 0.003 | 0.603 ± 0.11 | 0.412 ± 0.012 | 0.338 ± 0.017 |
| CC(=O)[C@H]1CC[C@H]2[C@@H]3CCC4=CC(=O)CC[C@]4(C)[C@H]3CC[C@]12C [Progesterone] | 0.139 ± 0.0043 | 0.175 ± 0.01 | 0.234 ± 0.01 | 0.145 ± 0.015 | 0.117 ± 0.0027 | 0.15 ± 0.012 | 0.143 ± 0.0076 | 0.219 ± 0.012 | 0.178 ± 0.015 | 0.182 ± 0.013 | 0.101 ± 0.0049 | 0.292 ± 0.059 | 0.0648 ± 0.0061 |
| CCCNC(C)C(=O)Nc1ccccc1C (configuration not stated) [Prilocaine hydrochloride] | 0.234 ± 0.0054 | 0.275 ± 0.011 | 0.264 ± 0.0046 | 0.1867 ± 0.0018 | 0.167 ± 0.0054 | 0.136 ± 0.0076 | 0.322 ± 0.093 | 0.408 ± 0.031 | 0.1776 ± 0.0016 | 0.209 ± 0.023 | 0.493 ± 0.068 | 0.427 ± 0.012 | 0.333 ± 0.008 |
| c1ccc2c(c1)CCCC2C1=NCCN1 (configuration not stated) [Tetrahydrozoline hydrochloride] | 0.237 ± 0.0097 | 0.297 ± 0.012 | 0.247 ± 0.0046 | 0.184 ± 0.015 | 0.174 ± 0.0044 | 0.14 ± 0.0055 | 0.435 ± 0.062 | 0.437 ± 0.03 | 0.203 ± 0.018 | 0.226 ± 0.031 | 0.479 ± 0.063 | 0.4131 ± 0.0035 | 0.343 ± 0.01 |
| C#C[C@]1(O)CC[C@H]2[C@@H]3CCC4=CC(=O)CC[C@@H]4[C@H]3CC[C@@]21CC [Norgestrel-(-)-D] | 0.225 ± 0.017 | 0.271 ± 0.0042 | 0.2581 ± 0.0012 | 0.193 ± 0.014 | 0.179 ± 0.0092 | 0.145 ± 0.007 | 0.374 ± 0.051 | 0.429 ± 0.018 | 0.191 ± 0.0085 | 0.234 ± 0.04 | 0.517 ± 0.04 | 0.413 ± 0.018 | 0.331 ± 0.039 |
| c1ccc(CC2=NCCN2)cc1 [Tolazoline hydrochloride] | 0.2459 ± 0.0022 | 0.301 ± 0.018 | 0.253 ± 0.0071 | 0.191 ± 0.0077 | 0.172 ± 0.0039 | 0.149 ± 0.0054 | 0.264 ± 0.08 | 0.435 ± 0.036 | 0.191 ± 0.017 | 0.256 ± 0.052 | 0.493 ± 0.064 | 0.413 ± 0.007 | 0.364 ± 0.012 |
| CCCCC(=O)N(Cc1ccc(-c2ccccc2-c2nnn[nH]2)cc1)[C@H](C(=O)O)C(C)C [Valsartan] | 0.249 ± 0.013 | 0.307 ± 0.0036 | 0.27 ± 0.0035 | 0.213 ± 0.02 | 0.193 ± 0.014 | 0.151 ± 0.0071 | 0.291 ± 0.042 | 0.396 ± 0.047 | 0.211 ± 0.011 | 0.257 ± 0.03 | 0.557 ± 0.049 | 0.422 ± 0.016 | 0.339 ± 0.012 |
| Clc1cnccn1 [2-Chloropyrazine] | 0.241 ± 0.011 | 0.03733 ± 0.00025 | 0.0408 ± 0.0011 | 0.11 ± 0.0059 | 0.112 ± 0.0027 | 0.196 ± 0.0073 | 0.245 ± 0.034 | 0.307 ± 0.049 | 0.231 ± 0.013 | 0.254 ± 0.025 | 0.586 ± 0.067 | 0.4217 ± 0.0015 | 0.325 ± 0.0083 |
